Assay results as given in PubChem BioAssay (NCI).
Compounds without any hit were thinned out: in the full panel of roughly 83,000, 20% have a hit.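 Assay: single dose, 48 h. Readout: percent growth (0 = no net growth; negative = cell death). Active: <10.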 Unmarked numbers belong to inactive results. The source made the active and inactive calls.

System: T-47D breast
Assay: NCI-60 one-dose screen, 48 h (100 = growth as untreated, 0 = no growth, -100 = all killed)
Conditions: 10 µM unless noted
Experimental: Growth inhibition of the T-47D human tumor cell line is measured as a screen for anti-cancer activity. Cells are grown in 96 well plates and exposed to the test compound for 48 hours. Compounds are tested at a single concentration, which is 10^-5 M for most compounds. The reported endpoint is percent growth (GI% or GIPRCNT), where numbers from 0 - 100% represent growth inhibition, and numbers from -100% - 0 represent cell death. For example, a value of 40 represents 60% growth inhibition. A value of 0 means no net growth occurred over the course of the experiment. A value of -40 indicates 40% of cells at the beginning of the experiment died by the end of the experiment. A value of -100 means all cells are dead at the end of the experiment.
NCI-60 Human Tumor Cell Lines Screen was performed using the standard one-dose NCI protocol, which is described in more detail at https://dtp.cancer.gov/discovery_development/nci-60/default.htm.
Compounds with GIPRCNT values below 10 were considered active. Activity score was based on GIPRCNT using the following formula: […]
Score is 0 for GIPRCNT values of 100 or above, 50 for GIPRCNT values of 0, and 100 for GIPRCNT values of -100.

Point of comparison: C#C[C@]1(O)CC[C@H]2[C@@H]3CC=C4c5sc(Nc6ccc(Cl)cn6)nc5CC[C@]4(C)[C@H]3CC[C@@]21C, growth 68.8%. Against it:
- COc1ccc(NC(=O)c2sc3nc(-c4cnccn4)cc(-c4cccs4)c3c2N)cc1 — lower, 67.8%
- CS(=O)(=O)c1ccc(-n2cc(/C=C/C(=O)c3ccc(NC(=O)CO[N+](=O)[O-])cc3)c(-c3ccc(Cl)cc3)n2)cc1 — higher, 104%
- CCCC(=O)NC(c1cccnc1)c1cc(C)c2cccnc2c1O (stereo not given) — lower, 29.7%
- Nc1cc(-c2c[nH]c3ccc(F)cc23)nc2cc(-c3c[nH]c4ccc(F)cc34)nn12 — higher, 81.7%
- N#Cc1nc(-c2ccccc2)oc1S(=O)(=O)N1CCCCC1 — lower, 49.9%
- CC(=O)Nc1cc(F)cc(-c2ccc3[nH]cc(-c4ccccc4)c3n2)c1 — lower, 26.8%
- COc1ccc(/C=N/NC(=O)c2[nH]c3ccc(Br)cc3c2-c2ccccc2)s1 — higher, 73.2%
- O=C(N/N=C/c1ccco1)c1[nH]c2ccc(Br)cc2c1-c1ccccc1 — lower, 60.7%
- C#Cc1nc(C2=C(C)C(=N\O)/C(=N/O)C2)cs1 — higher, 82.6%
- C/C(=N\NC(N)=O)c1c(O)sc(=O)[nH]c1=O — higher, 105%
- CC(C)(C)Nc1nc2c(OCCc3ccccc3)cccn2c1-c1ccc(O)cc1 — lower, 35.9%
- N#Cc1ccc(/C=N/NC(=O)c2[nH]c3ccc(Br)cc3c2-c2ccccc2)s1 — lower, 58.8%
- Nc1c(C(=O)Nc2ccc(Cl)cc2)sc2nc(-c3cnccn3)cc(-c3cccs3)c12 — higher, 96.7%
- NS(=O)(=O)c1cccc(Nc2nc(SCC(=O)c3ccc([N+](=O)[O-])cc3)nc3ccccc23)c1 — lower, 10.8%
- N=C1CC(=O)NN1C(=O)CSc1nc2sc3c(c2c(=O)n1-c1ccc(Cl)cc1)CCCC3 — higher, 83.8%
- CC(C)NC(=O)c1cc(-c2ccc(NC(=O)Nc3ccc(N4CCOCC4)c(C(F)(F)F)c3)cc2)nc2cccnc12 — lower, 64.2%
- O=C(NNc1nc2cc(F)ccc2n2c(CN3CC4(COC4)C3)ccc12)c1cnccn1 — lower, 26.2%
- C#Cc1nc(C2=C(C)/C(=N/OCc3ccccc3)CC2)cs1 — lower, 67.5%
- Nc1nc(N)c2c(n1)NC(c1ccc(C(F)(F)F)cc1)CC(c1ccc(Nc3nc(NCCO)nc(Nc4ccc(Cl)cc4)n3)cc1)=N2 (stereo not given) — lower, 36%
- Cc1cccc(/C=C/c2nn3c(-c4ccco4)nnc3s2)c1 — higher, 89.2%
- O=C(CCN1C(=O)/C(=C/c2ccccc2)SC1=S)N1CCOCC1 — lower, 65.7%
- CN(C)c1ccc(/C=c2\sc3nc4ccccc4n3c2=O)cc1 — higher, 83.8%
- N#Cc1ccc(C(=O)CSc2nc(Nc3ccc(S(N)(=O)=O)cc3)c3ccccc3n2)cc1 — higher, 103%
- CSCCC(C(=O)O)N1C(=O)/C(=C/c2ccc(O)c(O)c2)SC1=S (stereo not given) — higher, 95.1%
- C#C[C@]1(O)CC[C@H]2[C@@H]3CC=C4c5sc(-c6ccc(F)cn6)nc5CC[C@]4(C)[C@H]3CC[C@@]21C — lower, 39.9%
- N#Cc1c(-c2ccc(F)cc2)nc2c(C#N)c(Nc3ccccc3)nn2c1N — higher, 88.3%
- CCOc1ccc2nc(NC(=O)c3ccc(C(F)(F)F)cc3)sc2c1 — higher, 97.7%
- COc1cc(OC)c(C2C(Cl)C(=O)N2Nc2ncnc3ccccc23)cc1OC (stereo not given) — higher, 96.1%
- COc1ccc(-c2nc3ccc(-c4nnc(SCC(=O)Nc5ccc(C(C)=O)cc5)o4)cc3[nH]2)cc1 — higher, 105%
- COc1cc(/C=C/C(=O)c2ccc(F)cc2)ccc1Oc1nc(NCCO)nc(N2CCOCC2)n1 — higher, 96.5%
- COc1ccc(NC2=C(Cl)C(=O)C(C)=C(C)C2=O)cc1OC — lower, 23.5%
- Cc1nc(-c2cc3ccccc3oc2=O)ccc1C(=O)/C=C/c1ccc(Cl)c(Cl)c1 — higher, 104%

In the case of Cc1ccc2ccc3ccc(C)nc3c2n1.Cc1ccc2ccc3ccc(C)nc3c2n1.Oc1c(Cl)cc(Cl)c2ccc(CN3CCCCC3)nc12.[Ru], the growth is reported as -55.8% (active).
With COc1cc2cc(Oc3ccc(NC(=O)c4cccc(C(F)(F)F)c4)cc3)c(C)nc2cc1OCCN1CCCCC1 the growth was -25.8% (active).
NC(=O)c1cc(-c2ccc3ncnc(N4CCc5cc(F)c(Cl)cc54)c3c2)cnc1N was tested, and the growth was 0.0054% (active).
CCN1CCN(S(=O)(=O)c2oc(-c3ccc(Cl)cc3)nc2C#N)CC1 was tested, and the growth was 7.45% (active).
C[C@@H](Nc1c(C#N)cnc2ccc(-c3cnc(N)nc3)cc12)c1ccccc1 was tested, and the growth was 3.05% (active).

Compound COc1ccc([C@@H]2c3[nH]c4ccccc4c3CC3C(=O)N(C4CCN(Cc5c(F)cccc5F)CC4)CC(=O)N32)c(OC)c1 (stereo not given in full) has a growth of 47.1% [5.26 µM].

C=CCSc1ccc2c(c1)C(N1CCNCC1)=Nc1ccccc1O2 gave a growth of 71.3% [8.25 µM].
